This note sets out measurements from PubChem BioAssay (EPA / NIEHS).

Activity calls are given as the source filed them. Rule for the calls: active = hit-call score of the fitted dose curve at least 0.9, where 1 is the maximum; inactive = score below 0.9.

Read-out in the test: Interleukin-1 alpha (IL1a), IL1A (gene 3552)
Description: BSK_BE3C_IL1a: BioMAP Diversity Plus: BE3C Assay for Interleukin-1 alpha (IL1a) Biomarker Activity (AID 2283016). As to conditions: primary human bronchial epithelial cells; actives raise or lower the signal. The procedure, abridged: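 Signal from IL-1a ELISA, taken 24 h after chemical dosing of human bronchial epithelial cells, is compared with DMSO as baseline using bidirectional curve fitting.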
For `CCCCC(CC)COP(=O)(OCC(CC)CCCC)OCC(CC)CCCC` (configuration not stated), the outcome was inactive.

For the molecule `Oc1ccccc1O`, the outcome was inactive.

On to `CC1=C(C)S(=O)(=O)CCS1(=O)=O`, for which the result was inactive.

For `CC(C)(O)c1ccc(CNC(=O)c2cccnc2Oc2ccc(F)cc2)cc1`, the result was inactive.

On to `COC(=O)CCC(=O)OC`, for which the result was inactive.

On to `CC(C)COC(=O)CCCCC(=O)OCC(C)C`, for which the result was inactive.

With `COc1ccc(C(=O)Nc2nc3ccccc3c(NCc3ccccc3)c2C#N)cc1`, the result was inactive.

Consider `O=C1O[C@H]([C@H](O)CO)C(O)=C1O`, for which the outcome was inactive.

On to `C/C=C/c1ccc(OC)cc1`, for which the outcome was inactive.

In the case of `O=C(O)CN(CC(=O)O)CC(=O)O`, the outcome was inactive.

Turning to `O=NO`, the outcome was inactive.

Consider `CO[C@@H]1COCC[C@@H]1N[C@@H]1CC[C@@](C(=O)N2CCc3ncc(C(F)(F)F)cc3C2)(C(C)C)C1`, for which the outcome was inactive.

For the molecule `CCCC[C@H]1CN(CC2CCOCC2)C(=O)OC12CCN(C1(C)CCN(C(=O)c3c(C)ncnc3C)CC1)CC2`, the result was inactive.

`CCc1cc(C2=C(C(=O)O)N(c3ccccc3C(F)(F)F)S(=O)(=O)c3ccccc32)cc2c1OCO2`: the result was inactive.

With `Oc1ccc(O)cc1`, the result was inactive.

Consider `Cc1cc(SC2=C(O)C[C@@](CCc3ccc(N)cc3)(C(C)C)OC2=O)c(C(C)(C)C)cc1CO`, for which the outcome was inactive.

Regarding `CN(C)CCCN(C)CCCN(C)C`, the result was inactive.

Regarding `O=C(O)c1cccnc1`, the outcome was inactive.

As for `CCCCCCCCCC[N+](C)(C)[O-]`, the result was inactive.

In the case of `CCCCc1nc2cccnc2n1Cc1ccc(-c2ccccc2-c2nnn[nH]2)cc1`, the result was inactive.

`CC1(C)C(=O)NC(=O)N1CO`: the outcome was inactive.

Usually AC50 stands for the concentration at which the activity in the assay is half-maximal. Regarding `CCCCCCCCCCCCCCOS(=O)(=O)O`, the AC50 was 28.1 µM (active).
